# PubChem BioAssay
# The source made the active and inactive calls.
# Tests used:
# Albumin (Bos taurus) = Albumin (Bos taurus) (UniProt P02769); assay: compounds binding labelled BSA control protein – biochemical, small-molecule microarray, Alexa647 label, 635/667 nm fluorescence, artefact control for SMM control protein annotation, profiling panel (AID 1118); conditions: BSA-A647 binding, fluorescence 635 nm, higher = more signal;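 note: score merges 667 nm emission intensity and signal-to-noise per printed compound spot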
# [1] = probe aXIP binding to arrayed compounds – biochemical, NeuroSMM set, 635/667 nm fluorescence, primary screen (AID 1119); conditions: small-molecule microarray, higher = more signal, called active from +8 up or from −8 down;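 note: probe is the protein aXip251-270 applied at 1 µg/mL to compound-printed slides; binding of probe to printed compounds measured as 667 nm fluorescence plus signal to noise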
# [2] = probe aNOTCH3 binding on compound microarray – biochemical, small-molecule microarray, 635/667 nm fluorescence, primary screen (AID 1120); conditions: higher = more signal;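 note: probe is a biotin-tagged antibody raised against NOTCH3 rather than NOTCH3 protein; score merges spot fluorescence near 667 nm with spot signal to noise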
# [3] = probe aNOTCH2 binding on compound microarray – biochemical, small-molecule microarray, 635/667 nm fluorescence, primary screen (AID 1121); conditions: higher = more signal;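 note: score merges feature fluorescence read at 667 nm with its signal to noise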
# [4] = biological target: Carbonic anhydrase 2 (Homo sapiens) (UniProt P00918); assay: compounds binding carbonic anhydrase 2 – biochemical, small-molecule microarray, Alexa647-labelled CAII, profiling panel (AID 1122); conditions: CAII-A647 binding fluorescence, higher = more signal
# [5] = COS7 lysate on small-molecule microarray, probe aHis, 635 nm (AID 1123); conditions: COS7 cell lysate, fluorescence, higher = more signal;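 note: z-score combines 667nm fluorescence intensity with signal-to-noise per printed compound spot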
# [6] = probe aLAP1 signal on lysate-treated microarray – cell lysate, small-molecule microarray, COS7 lysate, primary screen (AID 1124); conditions: probe aLAP1, fluorescence, higher = more signal;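 note: lysate comes from COS7 cells expressing LAP1 and is applied at 0.3 µg/mL; score merges spot fluorescence near 667 nm with signal-to-noise over triplicate slides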
# Sam68 (KHDRBS1) = assay: compounds binding KHDRBS1 protein – biochemical, small-molecule microarray, 635 nm fluorescence, primary screen (AID 1125); conditions: higher = more signal;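 note: score merges 667 nm channel intensity with signal to noise over triplicate slides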
# [7] = system: Chordin-like protein 2 (CHRDL2); assay: compounds binding chordin-like 2 – biochemical, small-molecule microarray, 635 nm fluorescence, primary screen (AID 1126); conditions: fluorescence 635 nm, higher = more signal;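 note: printed compound slides probed with Chrdl2 protein at 4 µg/mL for 1 h at 4 C; score merges 667 nm emission intensity with signal to noise over three replicate slides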
# [8] = biological target: Concanavalin-A (Canavalia ensiformis) (UniProt P02866); assay: compounds binding concanavalin A lectin – biochemical, small-molecule microarray, Alexa647 label, 635 nm, artefact control for SMM control protein annotation, primary screen (AID 1127); conditions: ConA-A647 binding fluorescence, higher = more signal;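 note: z combines 667 nm emission intensity with signal-to-noise across three replicate slides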
# Sequence of Concanavalin-A (Canavalia ensiformis) (P02866 whole entry, looked up): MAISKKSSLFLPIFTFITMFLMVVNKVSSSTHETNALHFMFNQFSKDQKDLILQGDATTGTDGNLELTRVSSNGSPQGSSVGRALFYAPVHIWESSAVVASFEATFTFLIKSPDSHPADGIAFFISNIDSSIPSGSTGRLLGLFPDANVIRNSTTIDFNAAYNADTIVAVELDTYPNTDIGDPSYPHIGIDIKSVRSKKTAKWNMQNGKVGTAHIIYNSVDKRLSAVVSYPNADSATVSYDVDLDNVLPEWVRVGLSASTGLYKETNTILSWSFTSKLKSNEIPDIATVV
# Sequence of Albumin (Bos taurus) (P02769 whole entry, looked up): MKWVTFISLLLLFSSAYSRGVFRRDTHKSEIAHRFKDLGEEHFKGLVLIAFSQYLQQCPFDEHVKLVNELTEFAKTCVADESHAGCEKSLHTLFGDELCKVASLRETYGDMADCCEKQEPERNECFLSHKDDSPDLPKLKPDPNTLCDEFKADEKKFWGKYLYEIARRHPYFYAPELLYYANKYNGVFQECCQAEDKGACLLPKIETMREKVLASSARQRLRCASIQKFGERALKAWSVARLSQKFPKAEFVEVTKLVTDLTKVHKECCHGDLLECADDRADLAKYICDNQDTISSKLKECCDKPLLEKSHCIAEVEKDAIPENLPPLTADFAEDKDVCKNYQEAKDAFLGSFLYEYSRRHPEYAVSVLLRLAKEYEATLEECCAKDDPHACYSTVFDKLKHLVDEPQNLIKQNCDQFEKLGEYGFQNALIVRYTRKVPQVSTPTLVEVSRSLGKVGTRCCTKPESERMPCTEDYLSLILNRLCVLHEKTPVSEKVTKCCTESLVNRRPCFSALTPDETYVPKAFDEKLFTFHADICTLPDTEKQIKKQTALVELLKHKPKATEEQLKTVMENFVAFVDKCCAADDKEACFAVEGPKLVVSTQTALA
Compound,composite z-score (Albumin (Bos taurus)),composite Z-score [1],composite z-score [2],composite z-score [3],composite z-score [4],composite z-score [5],composite z-score [6],composite z-score (Sam68 (KHDRBS1)),composite z-score [7],composite z-score [8]
[N-]=[N+]=Nc1ccccc1[C@H]1OC(c2ccc(OCCCO)cc2)=N[C@@]1(CCS(=O)(=O)c1ccccc1)C(=O)NCC(O)CO (stereo not given in full),0.876,-0.0683 (inactive),0.102,-0.0984,0.718,3.02,0.261,1.33,-0.907,0.833
CO[C@H]1O[C@H](CO)[C@@H](OC(=O)Nc2ccc(Oc3ccccc3)cc2)[C@H](OC(=O)Nc2ccc3c(c2)OCO3)[C@H]1OC(=O)Nc1ccc2c(c1)OCO2,0.703,0.705 (inactive),0.264,0.0976,0.471,2.19,0.763,1.3,0.317,1.12
CC(C)C(CO)N1C(=O)[C@@H]2C3C(=O)OCCC/C=C\[C@H]3OC23C=CCN(CCN2CCOCC2)C(=O)[C@@H]13 (stereo not given in full),0.692,-0.298 (inactive),-0.21,-0.0928,0.463,-0.301,0.395,-0.362,-0.254,-0.724
CCOC(=O)[C@H]1C/C=C/C[C@H](C(=O)OCC)C(=O)O[C@H]2[C@@H](OC)O[C@H](CO)[C@@H](OC(=O)c3c(OC)cccc3OC)[C@@H]2OC1=O,0.0961,0.338 (inactive),0.275,-0.108,0.512,1.66,0.47,1.26,0.83,0.932
CN(C)CCCCCCNC(=O)[C@H]1C[C@H]2C(=O)N[C@@H](CCCCN)C(=O)N2[C@H]1c1cccc(OCCO)c1,0.733,5.67 (inactive),1.95,0.986,0.773,4.1,0.952,1.33,1.46,1.25
COC(=O)[C@@]1(Cc2ccc(OC)cc2)[C@H]2c3cc(C(=O)N4CCCC4)n(CCN4CNCC4=O)c3C[C@H]2CN1C(=O)c1ccccc1,1.1,0.413 (inactive),1.49,0.967,0.57,1.79,0.104,-0.764,-0.316,-0.234
CC1(C)[C@@H]2CC(C(O)C3C=CC4C(=O)N(c5ccccc5)C(=O)C4N3Nc3ccc([N+](=O)[O-])cc3)=C[C@H]1C2 (stereo not given in full),0.973,0.131 (inactive),0.101,-0.106,0.425,2.8,0.0175,1.33,0.649,1.17
CCCC[C@H]1OB(O)C[C@H]2C1=C(COC)C[C@H]1C(=O)N(C)C(=O)[C@H]12,-0.126,-0.618 (inactive),-0.0328,-0.201,0.39,0.502,0.0459,0.462,0.245,0.744
COc1cc2c(cc1O)C(C1CC1)N(Cc1sc3ccccc3c1Cl)CC2 (stereo not given),0.718,-0.909 (inactive),-0.152,-0.0984,0.76,2.69,0.862,0.888,0.185,0.0387
C=C(/C(=C/C[C@H](OC(C)=O)c1ccc(CO)o1)c1cc(C(=O)OC)ccc1OC)C(C)C,0.222,0.72 (inactive),-0.0328,-0.148,0.646,0.356,-0.185,0.271,-0.649,-0.237
[N-]=[N+]=NCc1ccccc1C[C@]1(C(N)=O)COC(c2ccc(OCCCO)cc2)=N1,0.624,0.155 (inactive),0.0225,0.106,0.656,2.24,1.29,0.48,-0.846,0.556
CN(C)CCCC[C@@H]1NC(=O)[C@@H]2C[C@H](C(=O)NCCCCCCN)[C@H](c3cccc(OCCO)c3)N2C1=O,0.839,0.938 (inactive),1.07,0.308,0.632,3.25,0.495,1.3,0.299,1.13
O=C(c1ccccc1)N1C(=O)[C@@]2(Cc3ccccc31)N=C(c1ccc(OCCCO)cc1)O[C@H]2c1ccccc1,-0.85,0.718 (inactive),0.33,0.14,0.575,2.41,1.22,1.31,0.897,1.14
COCCOC(=O)N1C(=O)[C@@]2(c3cc(C#CCNC(N)=O)ccc31)[C@H](C(=O)N1CCN(c3ncccn3)CC1)[C@H]1C(=O)O[C@H](c3ccccc3)[C@H](c3ccccc3)N1[C@@H]2c1ccc(OCCO)cc1,0.521,0.242 (inactive),0.185,-0.108,0.193,1.48,0.437,1.29,0.0879,1
C=CCC(OC(C)=O)[C@@H]1[C@@H](N(Cc2ccc(-c3ccccc3)cc2)C(=O)c2cccc3ccccc23)c2cc(OCCCO)ccc2N1C(=O)c1ccc(-c2ccccc2)cc1 (stereo not given in full),-0.0695,0.45 (inactive),0.0897,-0.0783,0.175,1.17,0.674,0.316,0.111,-0.249
COC(=O)c1c(CC[C@@H](CO)NC(=O)NCCn2cc(C3(O)CCCC3)nn2)oc(C(C)=O)c1C(=O)OC,0.351,-0.79 (inactive),-0.209,-0.128,0.745,0.603,-0.108,0.492,-0.505,-0.027
